Assay [1] in a line: NCI Yeast Anticancer Drug Screen. Data for the rad50 strain (AID 155).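 Further: 0% = growth of vehicle-only cultures of the same strain.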 Particulars: S. cerevisiae rad50 strain growth inhibition, stronger effect = higher value. Put shortly: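 Growth of the mutant yeast was measured after compound exposure and referenced to vehicle-treated cultures.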
Assay [2] in a line: NCI Yeast Anticancer Drug Screen. Data for the mec2-1 strain (AID 157). The settings on record: S. cerevisiae mec2-1 strain, stronger effect = higher value. An outline of the steps: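 Growth inhibition is read against vehicle-treated controls after compound exposure of the mec2-1 yeast strain, which is defective in DNA damage repair or cell cycle control.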
Assay [3] can be described thus: NCI Yeast Anticancer Drug Screen. Data for the sgs1 mgt1 strain (AID 161).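 Further: 0% = growth of cultures given vehicle only.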 Particulars: S. cerevisiae sgs1 mgt1 strain, stronger effect = higher value. Put shortly: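 Growth of a repair-deficient yeast mutant was monitored after compound treatment and expressed as inhibition relative to vehicle-treated cultures.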
Assay [4] can be described thus: NCI Yeast Anticancer Drug Screen. Data for the cln2 rad14 strain (AID 165).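 Further: 0% = growth equal to vehicle treated cultures.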 The settings on record: S. cerevisiae cln2 rad14 strain, stronger effect = higher value. Put shortly: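 Growth inhibition, relative to vehicle-treated controls, is the read-out. The test organism is a yeast strain with defined genetic alterations, cln2 rad14.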
Assay [5] in a line: NCI Yeast Anticancer Drug Screen. Data for the bub3 strain (AID 167). Particulars: S. cerevisiae bub3 mutant strain, stronger effect = higher value. Put shortly: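 Whole-cell yeast assay. The mutant strain was incubated with compounds, and growth inhibition was determined by comparison with vehicle-treated cells.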
A short description of assay [6]: NCI Yeast Anticancer Drug Screen. Data for the mlh1 rad18 strain (AID 175). Particulars: S. cerevisiae mlh1 rad18 strain growth inhibition, stronger effect = higher value. An outline of the steps:
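Cells of a genetically altered yeast strain, deficient in DNA damage repair, were treated with compound. Their growth was then compared with that of vehicle-treated cultures to give inhibition.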

[7] abbreviates: at 5.0 µM (retest, dose inferred, filed as 0.5).
[8] abbreviates: at 50.0 µM (retest, dose inferred, filed as 5.0).

Values joined by “and” are separate entries in the source; they are usually repeats but may differ in a detail not shown here. Equal entries are not always repeated. The panel holds about 79,000 compounds, 15% with a hit somewhere; the sample as a whole holds those more often. Some compounds were tested as several samples or in several runs, with calls that do not always agree. Active and inactive are the calls of the source. No stated cut-off is given here; in the data, active means growth inhibition above about 70%; inactive means the rest.

For the compound `c1ccc([P+](CCCCCCCC[P+](c2ccccc2)(c2ccccc2)c2ccccc2)(c2ccccc2)c2ccccc2)cc1`, the growth inhibition is 40% (inactive) in assay [1] (setting [7]); 98% (active) in assay [1] (setting [8]); 88.5% (active) in assay [1] (at 50.0 µM); 39% (inactive) in assay [2] (setting [7]); 99% (active) in assay [2] (setting [8]); 92% (active) in assay [2] (at 50.0 µM). Besides, the growth inhibition is 46% (inactive) in assay [3] (setting [7]); 98% (active) in assay [3] (setting [8]); 90.9% (active) in assay [3] (at 50.0 µM); 30% (inactive) in assay [4] (setting [7]); 95% (active) in assay [4] (setting [8]); 87.7% (active) in assay [4] (at 50.0 µM). Further, the growth inhibition in assay [5] (setting [7]) was 46% (inactive); in assay [5] (setting [8]) it was 98% (active); in assay [5] (at 50.0 µM), 91.1% (active); in assay [6] (setting [7]), 73% (active); in assay [6] (setting [8]) it was 97% (active); in assay [6] (at 50.0 µM), 89.8% (active).

Take `CCCN(CCC)C(=S)N/N=C/c1ccccn1`: the growth inhibition was 99% (active) in assay [1] (setting [7]); 99% (active) in assay [1] (setting [8]); 90.5% (active) in assay [1] (at 50.0 µM); 99% (active) in assay [2] (setting [7]); 100% (active) in assay [2] (setting [8]); 93.1% (active) in assay [2] (at 50.0 µM). Moreover, the growth inhibition in assay [3] (setting [7]) is 98% (active); in assay [3] (setting [8]), 99% (active); in assay [3] (at 50.0 µM), 92.4% (active); in assay [4] (setting [7]) it was 98% (active); in assay [4] (setting [8]), 100% (active); in assay [4] (at 50.0 µM), 93.5% (active). The growth inhibition in assay [5] (setting [7]) is 99% (active); in assay [5] (setting [8]), 100% (active); in assay [5] (at 50.0 µM), 92.5% (active); in assay [6] (setting [7]), 99% (active); in assay [6] (setting [8]), 99% (active); in assay [6] (at 50.0 µM), 89.8% (active).

As for `O=C(NN1CCOC1=O)OCCCl`, the growth inhibition in assay [1] (setting [7]) was -2% (inactive); in assay [1] (setting [8]), 2% (inactive); in assay [1] (at 50.0 µM), 24.7% (inactive); in assay [2] (setting [7]), -1% (inactive); in assay [2] (setting [8]), -6% (inactive); in assay [2] (at 50.0 µM), 18.7% (inactive). Further, the growth inhibition in assay [3] (setting [7]) is -8% (inactive); in assay [3] (setting [8]) it was -7% (inactive); in assay [3] (at 50.0 µM), 34.6% (inactive); in assay [4] (setting [7]), 9% (inactive); in assay [4] (setting [8]), 0% (inactive); in assay [4] (at 50.0 µM) it was 24.6% (inactive). For the same compound, the growth inhibition in assay [5] (setting [7]) was 6% (inactive); in assay [5] (setting [8]), 2% (inactive); in assay [5] (at 50.0 µM) it was -16.1% (inactive); in assay [6] (setting [7]), -1% (inactive); in assay [6] (setting [8]), 1% (inactive); in assay [6] (at 50.0 µM), 73.5% (active).

Take `CN(C)CCNC(=O)Cc1cc(O)c2c(c1O)C(=O)c1ccccc1C2=O`: the growth inhibition in assay [1] (setting [7]) was 6% (inactive); in assay [1] (setting [8]), 42% (inactive); in assay [1] (at 50.0 µM) it was 75.3% (active); in assay [2] (setting [7]), 6% (inactive); in assay [2] (setting [8]), 16% (inactive); in assay [2] (at 50.0 µM), 23% (inactive). In addition, the growth inhibition is 4% (inactive) in assay [3] (setting [7]); 28% (inactive) in assay [3] (setting [8]); 81.3% (active) in assay [3] (at 50.0 µM); -7% (inactive) in assay [4] (setting [7]); 12% (inactive) in assay [4] (setting [8]); 54.7% (inactive) in assay [4] (at 50.0 µM). The growth inhibition is 0% (inactive) in assay [5] (setting [7]); 16% (inactive) in assay [5] (setting [8]); 16% (inactive) in assay [5] (at 50.0 µM); 4% (inactive) in assay [6] (setting [7]); 10% (inactive) in assay [6] (setting [8]); 82.1% (active) in assay [6] (at 50.0 µM).

Consider `CCOC(=O)[C@H]1Nc2ccc([N+](=O)[O-])cc2C2c3ccccc3CC21` (some centres undefined), for which the growth inhibition is 32% (inactive) in assay [1] (setting [7]); 91% (active) in assay [1] (setting [8]); 80.3% (active) in assay [1] (at 50.0 µM); -11% (inactive) in assay [2] (setting [7]); 48% (inactive) in assay [2] (setting [8]); 87.8% (active) in assay [2] (at 50.0 µM). Moreover, the growth inhibition in assay [3] (setting [7]) is 24% (inactive); in assay [3] (setting [8]) it was 93% (active); in assay [3] (at 50.0 µM), 91.2% (active); in assay [4] (setting [7]) it was 8% (inactive); in assay [4] (setting [8]) it was 91% (active); in assay [4] (at 50.0 µM) it was 86.3% (active). The growth inhibition in assay [5] (setting [7]) is 6% (inactive); in assay [5] (setting [8]), 89% (active); in assay [5] (at 50.0 µM), 88.2% (active); in assay [6] (setting [7]), 17% (inactive); in assay [6] (setting [8]), 90% (active); in assay [6] (at 50.0 µM), 84% (active).

With `CCCCCCCCCCSC(=N)N`, the growth inhibition in assay [1] (setting [7]) was -141% (inactive) and 19% (inactive); in assay [1] (setting [8]), 82% (active) and 91% (active); in assay [1] (at 50.0 µM), 52.9% (inactive) and 95.7% (active); in assay [2] (setting [7]) it was -48% (inactive) and -3% (inactive); in assay [2] (setting [8]) it was 71% (active) and 86% (active); in assay [2] (at 50.0 µM), 49.8% (inactive) and 89.2% (active). Further, the growth inhibition in assay [3] (setting [7]) is -54% (inactive) and 22% (inactive); in assay [3] (setting [8]), 90% (active) and 95% (active); in assay [3] (at 50.0 µM), 52.5% (inactive) and 96.5% (active); in assay [4] (setting [7]), -50% (inactive) and 8% (inactive); in assay [4] (setting [8]) it was 49% (inactive) and 62% (inactive); in assay [4] (at 50.0 µM), 57.5% (inactive) and 57.2% (inactive). The growth inhibition in assay [5] (setting [7]) is -47% (inactive) and 22% (inactive); in assay [5] (setting [8]) it was 84% (active) and 92% (active); in assay [5] (at 50.0 µM), 52.5% (inactive) and 94.3% (active); in assay [6] (setting [7]), -134% (inactive) and 1% (inactive); in assay [6] (setting [8]), 79% (active) and 90% (active); in assay [6] (at 50.0 µM), 52% (inactive) and 92.1% (active).

For the compound `Cc1nnc(S(=O)(=O)c2ccc(N=Nc3c(N)nc(N)nc3N)cc2)s1`, the growth inhibition in assay [1] (setting [7]) was 6% (inactive); in assay [1] (setting [8]), 20% (inactive); in assay [1] (at 50.0 µM), -5.45% (inactive); in assay [2] (setting [7]) it was 8% (inactive); in assay [2] (setting [8]), -5% (inactive); in assay [2] (at 50.0 µM), -13.2% (inactive). Moreover, the growth inhibition was -8% (inactive) in assay [3] (setting [7]); -9% (inactive) in assay [3] (setting [8]); -9.15% (inactive) in assay [3] (at 50.0 µM); 9% (inactive) in assay [4] (setting [7]); 4% (inactive) in assay [4] (setting [8]); 68.4% (inactive) in assay [4] (at 50.0 µM). The growth inhibition is -1% (inactive) in assay [5] (setting [7]); 7% (inactive) in assay [5] (setting [8]); -23.5% (inactive) in assay [5] (at 50.0 µM); 11% (inactive) in assay [6] (setting [7]); 7% (inactive) in assay [6] (setting [8]); 6.4% (inactive) in assay [6] (at 50.0 µM).

As for `CN1CCCc2cc(/C=C\c3ccnc4ccccc34)ccc21`, the growth inhibition in assay [1] (setting [7]) is -2% (inactive); in assay [1] (setting [8]), 94% (active); in assay [1] (at 50.0 µM), 96% (active); in assay [2] (setting [7]), -10% (inactive); in assay [2] (setting [8]), 97% (active); in assay [2] (at 50.0 µM), 97.1% (active). Also, the growth inhibition in assay [3] (setting [7]) was -10% (inactive); in assay [3] (setting [8]) it was 96% (active); in assay [3] (at 50.0 µM), 98.3% (active); in assay [4] (setting [7]), -6% (inactive); in assay [4] (setting [8]), 94% (active); in assay [4] (at 50.0 µM), 93% (active). In addition, the growth inhibition was -7% (inactive) in assay [5] (setting [7]); 94% (active) in assay [5] (setting [8]); 96.8% (active) in assay [5] (at 50.0 µM); -21% (inactive) in assay [6] (setting [7]); 96% (active) in assay [6] (setting [8]); 97.4% (active) in assay [6] (at 50.0 µM).
